# ChEMBL document CHEMBL3988442, “University of Dundee, Small-Polar-MMV Screening Library” (2021)
# In all, about 69,000 compounds went through this assay and about 1,000 (1.4%) showed an effect of 50% or more. This excerpt belongs to a sample that is enriched for strong results.
# System: Leishmania donovani
# Experiment: Leishmania intramacrophage assay
# Format: functional, organism-based
# Design: scale not given: in the data most compounds retested in dose-response had high values
compound,measurement,setting,value
O=C(c1csc(-c2ncccn2)n1)N1CCN(C2CCCC2)CC1,Percent Effect,"30.3 µM, […]",15.8%
COc1cc(N2C[C@@H]3COC[C@]3(COc3ccccn3)C2)ncn1.O=C(O)C(F)(F)F.O=C(O)C(F)(F)F,Percent Effect,"30.3 µM, […]",12.8%
N#Cc1ccc(OC[C@]23COC[C@H]2CN(c2ncccn2)C3)nc1,Percent Effect,"30.3 µM, […]",-11.64%
COc1cc(N2C[C@@H]3COC[C@]3(COc3ccc(C#N)cn3)C2)ncn1,Percent Effect,"30 µM, 30.03 µM",56.85%
Cc1csc(NC(=O)[C@@H]2C[C@H]3[C@H](CCN3S(C)(=O)=O)O2)n1,Percent Effect,"30.3 µM, […]",37.69%
Cn1ncc2c(NCCCOc3cccnc3)nc(C3CCCC3)nc21,Percent Effect,"30.3 µM, […]",7.938%
Cn1ncc2c(NCCOc3ccc(F)cc3)nc(C3CCCC3)nc21,Percent Effect,"30 µM, 30.03 µM",50.15%
CCOCCNc1nc(C2CCCC2)nc2c1cnn2C,Percent Effect,"30 µM, 30.03 µM",33.9%
CC[C@H]1CN(C(=O)C2CC2)CC[C@H]1CC(=O)NCCN1CCOCC1,Percent Effect,"30.3 µM, […]",-123.3%
CN(Cc1cc[nH]n1)C(=O)c1cccc(CCC(C)(C)O)c1,Percent Effect,"30 µM, 30.03 µM",14.32%
CN(Cc1n[nH]c2c1CCCC2)C(=O)c1cccc(CCC(C)(C)O)c1,Percent Effect,"30.3 µM, […]",22.46%
CN(Cc1n[nH]c2c1CCC2)C(=O)c1cccc(CCC(C)(C)O)c1,Percent Effect,"30.3 µM, […]",57.38%
N#Cc1ccc(CN2CCN(C(=O)c3cc(C4CC4)[nH]n3)CC2)cc1,Percent Effect,"30 µM, 30.03 µM",47.32%
CC(C)(C)CN(CCC#N)C(=O)c1cccc(CN2CCCC2)c1,Percent Effect,"30.3 µM, […]",15.51%
Cc1cccnc1C(=O)N1CCCC(c2[nH]ncc2S(C)(=O)=O)C1 (stereo not drawn),Percent Effect,"30 µM, 30.03 µM",-23.25%
CC(=O)N1CC[C@]2(O)CCN(Cc3nc(C)c[nH]3)C[C@@H]2C1,Percent Effect,"30.3 µM, […]",3.766%
O=C(O)C(F)(F)F.c1cnc(N2C[C@H]3CCN(CC4CC4)C[C@H]3C2)cn1,Percent Effect,"30.3 µM, […]",30.4%
O=C(O)C(F)(F)F.O=C(O)C(F)(F)F.c1cnc(N2C[C@H]3CCN(CCN4CCCC4)C[C@H]3C2)cn1,Percent Effect,"30.3 µM, […]",50.81%
O=C(C1CCCC1)N1C[C@@H]2CCN(c3cnccn3)C[C@@H]2C1.O=C(O)C(F)(F)F,Percent Effect,"30.3 µM, […]",10.31%
COC(=O)c1ccc(OC)c(OC23CCCN(CC2)C3)c1 (stereo not drawn),Percent Effect,"30.3 µM, […]",-2.222%
COc1ccc(SCC2CNc3nc4ccccc4c(=O)n32)cc1 (stereo not drawn),Percent Effect,"30.3 µM, […]",24.33%
O=C(NCCNc1ccc(C(F)(F)F)cn1)c1ccc(F)cc1Cl,Percent Effect,30 µM,35.81%
Cc1cc2c(cc1CN1CCCCC1CCn1ccnc1C)OCO2 (stereo not drawn),Percent Effect,"30.3 µM, […]",16.68%
Cc1nccn1CCC1CCCCN1Cc1ccncc1 (stereo not drawn),Percent Effect,"30 µM, 30.03 µM",14.55%
Cc1nccn1CCC1CCCCN1Cc1ccc(O)cc1Cl (stereo not drawn),Percent Effect,"30.3 µM, […]",62.65%
COc1ccccc1CCN1CCCC(CN(C)Cc2c[nH]c(C)n2)C1 (stereo not drawn),Percent Effect,"30.3 µM, […]",23.77%
COc1ccccc1CCN1CCCC(CN(C)Cc2ccc(C)o2)C1 (stereo not drawn),Percent Effect,"30.3 µM, […]",51.06%
COc1ccc(CCN2CCCC(CN(C)Cc3ccc(C)o3)C2)cc1 (stereo not drawn),Percent Effect,"30 µM, 30.03 µM",48.36%
CN(C)S(=O)(=O)N1CCC(Oc2ccc(C#N)cc2)CC1,Percent Effect,"30 µM, 30.03 µM",23.32%
COCCNC(=O)CCn1ncc2c(Cl)cccc21,Percent Effect,"30.3 µM, […]",-81.24%
CN(C)C(=O)CNC(=O)CCn1ncc2c(Cl)cccc21,Percent Effect,"30 µM, 30.03 µM",13.94%
CN(C)CCNC(=O)CCn1ncc2c(Cl)cccc21,Percent Effect,"30.3 µM, […]",55.96%
CCN(CC)CC(=O)NCc1cccnc1-n1cnc2ccccc21,Percent Effect,"30.3 µM, […]",12.53%
Cc1nc(CNc2ccc(C(=O)NCc3ccco3)cc2C)no1,Percent Effect,"30.3 µM, […]",3.169%
COc1cc(N2CC[C@H](O)[C@@H]2Cc2ccccc2)ncn1,Percent Effect,"30.3 µM, […]",33.09%
COc1cc(N2CC[C@@H](O)[C@@H]2Cc2ccccc2)ncn1,Percent Effect,"30.3 µM, […]",51.86%
COc1cc(N2CC[C@H](O)[C@@H]2Cc2cccnc2)ncn1,Percent Effect,"30.3 µM, […]",5.968%
Cc1cc(C(=O)N2CC[C@@]3(C[C@@H](NS(C)(=O)=O)CCO3)C2)no1,Percent Effect,"30.3 µM, […]",13.02%
O=C(CCn1cncn1)NCCOc1cccc(Cl)c1,Percent Effect,"30.3 µM, […]",-12.3%
Cc1c(C(C)NC2CCCC2)cnn1-c1ccc(F)cc1F (stereo not drawn),Percent Effect,"30.3 µM, […]",6.771%
CC(=O)N1CCC(NC(C)c2cnn(-c3ccc(F)cc3F)c2C)CC1 (stereo not drawn),Percent Effect,"30.3 µM, […]",3.786%
Cc1c(C(C)NC2CCN(C(C)C)CC2)cnn1-c1ccc(F)cc1F (stereo not drawn),Percent Effect,"30.3 µM, […]",61.65%
CCN(CCOC)C(=O)c1ccc2c(c1)nc(N1CC[C@H](O)C1)n2C,Percent Effect,"30.3 µM, […]",20.98%
COc1c(CNCc2ccc3c(c2)OCCO3)c(C(C)C)nn1C,Percent Effect,30 µM,-2.541%
CCc1nc(C)c(CN2CCN(c3ncnc4scc(C)c34)CC2)[nH]1,Percent Effect,"30.3 µM, […]",-3.854%
Cc1n[nH]c(CN2CCN(c3ncnc4scc(C)c34)CC2)c1Cl,Percent Effect,"30.3 µM, […]",71.39%
CCc1nc(C)c(CN2CCN(c3ncnc4c(C)csc34)CC2)[nH]1,Percent Effect,"30.3 µM, […]",24.01%
Cc1ccccc1CCNC(=O)C1CC(=O)N(CC(F)(F)F)C1 (stereo not drawn),Percent Effect,"30 µM, 30.03 µM",9.865%
O=C(NCCn1ccnc1)N1CCCC1c1ccc2c(c1)OCCO2 (stereo not drawn),Percent Effect,30 µM,14.25%
CC(C)(C(=O)NCc1n[nH]c(=O)[nH]1)c1ccc(F)cc1,Percent Effect,"30.3 µM, […]",17.25%
Cc1cc(=O)n2nc(Oc3ccc(F)c(F)c3)sc2n1,Percent Effect,"30.3 µM, […]",-0.08982%
Cc1cc(=O)n2nc(Oc3ccc(Cl)c(C)c3)sc2n1,Percent Effect,"30.3 µM, […]",74.91%
Cc1cc(=O)n2nc(Oc3cc(Cl)cc(Cl)c3)sc2n1,Percent Effect,"30.3 µM, […]",-38.32%
COC(=O)NC1(C(=O)NCc2ccc(-c3ccn[nH]3)cc2)CCCC1,Percent Effect,"30.3 µM, […]",3.496%
CNC(=O)c1sccc1N(C)S(=O)(=O)c1ccc(Cl)cc1,Percent Effect,"30.3 µM, […]",77.15%
CCNC(=O)c1sccc1N(C)S(=O)(=O)c1ccc(Cl)cc1,Percent Effect,"30.3 µM, […]",2.943%
CC(C)NC(=O)c1sccc1N(C)S(=O)(=O)c1ccc(Cl)cc1,Percent Effect,"30 µM, 30.03 µM",7.242%
Cc1ccc(C(=O)NC(C)CN2CCCC2=O)c(=O)[nH]1 (stereo not drawn),Percent Effect,"30 µM, 30.03 µM",6.193%
Cc1ccc(C(=O)NC(CN2CCCC2=O)c2ccccc2)c(=O)[nH]1 (stereo not drawn),Percent Effect,"30 µM, 30.03 µM",-14.78%
Cc1ccc(C(=O)NCC(C)CN2CCCC2=O)c(=O)[nH]1 (stereo not drawn),Percent Effect,"30.3 µM, […]",59.27%
Nc1nc(N)c2c(n1)OC1(CCCN(Cc3nccs3)CC1)C2 (stereo not drawn),Percent Effect,"30.3 µM, […]",27.22%
Cc1nonc1CN(C)c1nc(-c2ccco2)nc2c1CCN(C)CC2,Percent Effect,"30.3 µM, […]",55.96%
Cc1noc(CN(C)c2nc(-c3ccco3)nc3c2CCN(C)CC3)n1,Percent Effect,"30.3 µM, […]",-34.19%
Cc1cc(CN(C)c2nc(-c3ccco3)nc3c2CCN(C)CC3)on1,Percent Effect,"30.3 µM, […]",-83.89%
Cc1cccc(CN2C(=O)CO[C@@H]3CN(Cc4cnn(C)c4)C[C@H]32)c1.O=C(O)C(F)(F)F.O=C(O)C(F)(F)F,Percent Effect,"30.3 µM, […]",15.94%
CC(C)(C)CNC(=O)c1ccc(C(=O)O)cn1,Percent Effect,"30.3 µM, […]",-11.9%
CC(C)(C)CNC(=O)c1ccc(C(=O)O)nc1,Percent Effect,"30.3 µM, […]",60.75%
CC(C)(C)CNC(=O)c1ccc(C(=O)O)cc1,Percent Effect,"30.3 µM, […]",40.51%
Cc1ccc(-c2ncc(CN3CCOC(c4ccco4)C3)s2)o1 (stereo not drawn),Percent Effect,"30.3 µM, […]",-6.468%
COC(=O)CCCN(C)C(c1cccnc1)c1ccc(F)cc1F (stereo not drawn),Percent Effect,"30.3 µM, […]",21.57%
CC(C)N1CC(c2ncc(-c3ccc4c(c3)OCCO4)[nH]2)CC1=O (stereo not drawn),Percent Effect,"30.3 µM, […]",26.45%
Cc1ccc(CCN[C@@H]2c3ccccc3C3(CCNCC3)[C@H]2O)s1,Percent Effect,"30.3 µM, […]",84.2%
COc1ccccc1CCN[C@@H]1c2ccccc2C2(CCNCC2)[C@H]1O,Percent Effect,"30.3 µM, […]",35.47%
O[C@H]1[C@H](NCCc2ccccn2)c2ccccc2C12CCNCC2,Percent Effect,"30.3 µM, […]",-16.64%
CNC(=O)[C@@H]1C[C@H]2CN(Cc3csc(C)n3)C[C@H]2N1C(C)C.O=C(O)C(F)(F)F.O=C(O)C(F)(F)F,Percent Effect,"30.3 µM, […]",29.27%
CC(C)N1Cc2cccc(NCC(=O)N(C)C3CCCCC3)c2C1,Percent Effect,"30.3 µM, […]",17.74%
CC(C)C(C)N1Cc2cccc(NCC(=O)N(C)C)c2C1 (stereo not drawn),Percent Effect,"30.3 µM, […]",29.96%
CC(C)N1Cc2cccc(NCC(=O)N(C)C)c2C1,Percent Effect,"30.3 µM, […]",62.8%
Cc1cc(NC(=O)NCC2COc3ccccc3C2)no1 (stereo not drawn),Percent Effect,30 µM,-28.91%
Fc1ccc(CN2CCO[C@H]3[C@H](OCc4ccncc4)CC[C@@H]32)cc1.O=C(O)C(F)(F)F.O=C(O)C(F)(F)F,Percent Effect,"30.3 µM, […]",43.4%
Fc1ccccc1CN1C[C@@H](OCc2ccncc2)[C@H]2OCCC[C@H]21.O=C(O)C(F)(F)F.O=C(O)C(F)(F)F,Percent Effect,"30 µM, 30.03 µM",54.27%
CN(C)C(=O)CO[C@@H]1CN(Cc2ccccc2F)[C@@H]2CCCO[C@@H]21.O=C(O)C(F)(F)F,Percent Effect,"30.3 µM, […]",10.19%
Cc1cccc(CN2CCO[C@H]3[C@@H](OCc4ccncc4)CC[C@@H]32)n1.O=C(O)C(F)(F)F.O=C(O)C(F)(F)F.O=C(O)C(F)(F)F,Percent Effect,"30.3 µM, […]",12.49%
COc1ccc(CN2CCO[C@H]3[C@H](OCc4ccncc4)CC[C@@H]32)cc1.O=C(O)C(F)(F)F.O=C(O)C(F)(F)F,Percent Effect,"30.3 µM, […]",60.6%
Fc1ccccc1CN1C[C@H](OCC2CCOCC2)[C@H]2OCCC[C@H]21.O=C(O)C(F)(F)F,Percent Effect,"30.3 µM, […]",-19.24%
Cn1cc(S(=O)(=O)N(Cc2ccc(F)cc2F)C2CC2)cc1C(N)=O,Percent Effect,"30.3 µM, […]",34.27%
CNS(=O)(=O)CC1CCCN1C(=O)c1ccc(C)c(C)c1 (stereo not drawn),Percent Effect,"30.3 µM, […]",-9.061%
O=c1cc(-c2ccccc2)nc2n1CCCCC2,Percent Effect,"30.3 µM, […]",-39.42%
COCC(=O)NCc1cc2n(n1)CCCN(CCCC1CCCC1)C2,Percent Effect,"30.3 µM, […]",20.98%
COCC(=O)N1CCC2(CCN(c3cnn(C)c3)C2=O)C1 (stereo not drawn),Percent Effect,"30.3 µM, […]",13.44%
O=C([C@@H]1C[C@@H]2CCN(C3CCOCC3)C[C@@H]2O1)N1CCOCC1,Percent Effect,"30.3 µM, […]",9.764%
Cc1nn(C)cc1CN(C)C(=O)c1cnccn1,Percent Effect,"30.3 µM, […]",-25.04%
CCC(=O)NCCNC(=O)c1nn(C)c(C)c1Cl,Percent Effect,"30.3 µM, […]",-0.8741%
